Assay outcomes from PubChem.
L3MBTL1 inh: L3MBTL1 (human) inhibition | AlphaScreen L3MBTL1–H3K9me1 peptide binding | Potency, µM (series often up to 57.1 µM), for inactives: at the highest dose activity, negative = inhibition, usual class: inhibitors | 230,000 tested, 0.66% active; further: on the % scale 0 is the no-effect control and ±100 the full control effect; nearly all actives have a fitted effect of over 60% in size
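L3MBTL1 (50 nM) pre-complexed 30 min with biotinylated H3(1-15)K9me1 peptide (75 nM), then compounds added for 30 min at room temperature; AlphaScreen streptavidin donor/nickel chelate acceptor beads (10 ug/mL final) read after 30 min dark incubation.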
BAZ2B inh: inhibitors of human BAZ2B bromodomain; AlphaScreen BAZ2B-H3K14Ac peptide displacement; Potency, µM (doses to about 114 µM), for the others: top-dose activity change, negative = inhibition, actives largely listed as inhibitors; 360,000 tested, 4.4% active; AID 504333; further: on the % scale 0 is the no-effect control and ±100 the full control effect; nearly all actives have a fitted effect of over 60% in size
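Compounds, titrated to a top concentration of 110 uM, were incubated 30 min at room temperature with preformed BAZ2B/acetyl-K14 H3 peptide complex (50 nM each). Proximity signal was measured by AlphaScreen after 20 min with beads.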
HP1b binding inh: HP1-beta chromodomain-methylated histone interaction inhibition | AlphaScreen HP1-beta / biotin-H3K9me3 peptide binding | Potency, µM (top dose mostly 114 µM), for the others: at the highest dose activity change, negative = inhibition, most hits filed as inhibitors | 390,000 tested, 0.56% active; further: nearly all actives have a fitted effect of over 70% in size
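AlphaScreen: HP1-beta (50 nM) preformed 30 min with biotin-H3(1-18)K9me3 peptide (50 nM) in PBS pH 7.4, 0.01% Tween-20. Compound added for 30 min at RT, then streptavidin donor/nickel chelate acceptor beads (10 ug/mL) for 30 min.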
G9a block: blocks human histone lysine methyltransferase G9a | Q96KQ7 | G9a H3K9 monomethylation, AlphaScreen, 2 h | Potency, µM (highest dose often 102 µM), inactives show top-dose activity, negative = inhibition, actives largely listed as inhibitors | 350,000 tested, 8.8% active | AID 504332; further: on the % scale 0 is the no-effect control and ±100 the full control effect; nearly all actives have a fitted effect of over 75% in size
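Chemiluminescent proximity detection of H3K9 monomethylation, read after 10 min bead incubation in the dark. Reaction: 20 nM G9a, 500 nM biotin-H3K9 peptide, 20 uM SAM cofactor, 2 h, room temperature, following 15 min enzyme-compound preincubation.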
Sfp PPTase inh: Sfp phosphopantetheinyl transferase inhibition | Q9F4F7 | Biochemical Sfp PPTase activity, qHTS | Potency, µM, for inactives: largest response in the series, negative = inhibition, usual class: inhibitors | 310,000 tested, 3.5% active;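 further: the enzyme is Sfp with the accession as filed and its product quenches rhodamine fluorescence; 0% = enzyme reaction without inhibitor and -100% = no enzyme wells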
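With Hepes-Na pH 7.6 buffer containing 10 mM MgCl2, Sfp (15 nM) modified BHQ-2-YbbR (12.5 uM) using rhodamine-CoA (5 uM). Two reads 30 minutes apart at 525/598 nm yielded each well's rate.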
JMJD2A Tudor inh: JMJD2A Tudor domain (human) inhibition; 390,000 tested, 4.4% active; AlphaScreen JMJD2A-Tudor / H3K4me3 peptide binding; Potency, µM (series often up to 114 µM), for the others: at the top dose activity change, negative = inhibition, usual class: inhibitors; O75164; further: on the % scale 0 is the no-effect control and ±100 the full control effect; nearly all actives have a fitted effect of over 50% in size
* hit, by the source's call; u = inconclusive; x = not tested or not shown; [ ] = dose if it differs, or a comment. Hits are enriched below; roughly 12% of the tested compounds scored in any of these assays. The call rests on the fitted dose curve; in most records, active means well fitted curve in the direction sought with a large enough effect; inconclusive means small, poorly fitted or top-dose-only effect, or another doubt; inactive means no such curve, though single readings can be large; an effect the other way counts as inactive or inconclusive. Potency means the concentration at half of the fitted maximal effect.

SMILES	L3MBTL1 inh	BAZ2B inh	HP1b binding inh	G9a block	Sfp PPTase inh	JMJD2A Tudor inh
COc1ccc(N2CCN(C(c3cccs3)C(C)NC(=O)c3ccco3)CC2)cc1 (stereo not drawn)	-10%	u	-15%	3.5µM*	-2%	u
COc1ccc(OC)c(NC(=S)NCc2ccc(S(N)(=O)=O)cc2)c1	-2%	6%	-18%	45µM*	-12%	-10%
O=S(=O)(Nc1ccc2ccccc2n1)c1ccccc1	x	-3%	100%	10%[12.7 µM]	6%	-5%
CC(=O)Nc1ccc(S(=O)(=O)Oc2cccc(/C=C3\SC(N)=NC3=O)c2)cc1	x	-31%	-1%	-1%[59 µM]	-9%	25µM*
Cc1ccc(O)c(C2=Nc3ccccc3N=C(c3cccc(F)c3)C2)c1	x	-32%	52%	27%[59 µM]	x	-6%
CCSc1ncnc2c1sc1nc(-c3ccco3)c3c(c12)CC(C)(C)OC3	-1%	-2%	x	x	-33%	x
CN(C)c1ccc(C(CNS(=O)(=O)c2ccc(F)cc2)N2CCCC2)cc1 (stereo not drawn)	x	u	10%	-6%[59 µM]	x	u
COc1cc(NC(=O)CSc2ncnc3sc4c(c23)CCC(C)C4)c(C(=O)O)cc1OC (stereo not drawn)	x	-29%	5%	20µM*	45µM*	-18%
Cc1[nH][nH]c(=O)c1C(c1c(C)[nH][nH]c1=O)c1cn(C)c2ccccc12	-30%	u	-19%	x	45µM*	u
O=C(NCCCl)C1Cc2c(ccc3ccccc23)O1 (stereo not drawn)	1%	-28%	36%	40µM*	10%	-6%
O=C(Cc1cccc2ccccc12)NC(=S)Nc1cccc(C(=O)O)c1	8%	u	-16%	16µM*	2%	-23%
Cc1ccc(C2=NN=C(NC(=O)C(F)(F)F)SC2)cc1	1%	-2%	-3%	28µM*	u	-29%
C#CCn1c(=O)c2c(nc(/C=C/c3cccc(OC)c3)n2C)n(CCCO)c1=O	x	x	x	x	25%	x
COc1cc2nc(N3CCN(C(=O)[C@H]4CCCO4)CC3)nc(N)c2cc1OC	x	x	x	x	-1%	x
c1ccc(SCCOCCN2CCc3ccccc3C2)cc1	9%	-16%	13%[57 µM]	-6%[59 µM]	-4%	-11%
CC(C)(C)OC(=O)N1O[C@H]2CC1[C@@H]1[C@@H]2N=NN1CCc1ccncc1	5%	x	33%	x	x	0%
CCOC(=O)CSC1=C(C#N)C(c2ccc(OC)cc2)C2=C(CC(C)(C)CC2=O)N1 (stereo not drawn)	-6%	-27%	26%	-11%[12.7 µM]	35µM*	-18%[11.4 µM]
Cc1ccc(-n2cc(CNCCCn3cccn3)c(-c3cccc(C)c3)n2)cc1	-3%	-21%	-2%	-14%	13%	-18%
O=C(Cc1sc(Nc2ccccc2)nc1-c1ccccc1)NCc1ccccc1	-13%	-7%	u	50µM*	u	-29%
CS(=O)(=O)N(CC(=O)Nc1ccccc1-c1ccccc1)c1ccccc1	x	u	-1%	-3%[59 µM]	7%	-15%
CCNc1nc(NC(C)C)nc(N(C#N)CCOc2ccccc2)n1	x	13%	56%	13µM*	u	-9%
O=C1C2C3CCC(CC3)C2C(=O)N1c1ccccc1 (stereo not drawn)	x	0%	12%	-1%[2.33 µM]	6%	-1%
CCCC[n+]1c(C)sc2cc(OC)ccc21	-1%	-36%	50%	u	6.3µM*	16µM*
CCOC(=O)c1c(C)[nH]c(C(=O)OCC(=O)N(CC(C)C)c2c(N)n(Cc3ccccc3)c(=O)[nH]c2=O)c1C	7%	1%	32%	16µM*	x	-21%
CCCNc1c(NC(=O)c2ccc3c(c2)OCO3)c(=O)oc2ccccc12	x	-4%	38%	x	13%	1%
CC(=O)OCC1=C(C(=O)O)N2C(=O)C(NC(=O)Cc3cccs3)C2SC1 (stereo not drawn)	x	x	x	x	-52%	x
COc1ccc(C(C[N+](=O)[O-])c2c(C)[nH]n(-c3ccccc3)c2=O)cc1 (stereo not drawn)	x	-23%	u	9%[2.33 µM]	40µM*	89µM*
Cn1nnnc1Sc1ncnc2scc(-c3cccc(N)c3)c12	x	x	x	x	x	-32%
